Compound activity from PubChem BioAssay.
HCV inh – blocks hepatitis C virus; Huh7.5.1 HCVcc-Cre infection, luciferase reporter, 44 h; Potency, µM (highest dose often 41.8 µM), for inactives: at the top dose activity change, negative = inhibition, actives largely listed as inhibitors; AID 651820; 3.4% of 340,000 active; active = well fitted inhibition curve with a large enough effect; inconclusive = small, poorly fitted or top-dose-only effect, or another doubt; inactive = no such curve, though single readings can be large or run the other way; note: potency is the fitted concentration of half-maximal effect
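Seed cells (1,000/well) for 4 h; treat with compound and infect with HCVcc-Cre, moi about 0.5. Incubate 44 h, then detect luciferase activity.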
FMDV inh – foot and mouth disease virus antiviral activity. FMDV antiviral cell-based qHTS. 1.2% of 410,000 active. Potency, µM (top dose mostly 57.9 µM), for inactives: top-dose activity change, negative = inhibition, usual class: inhibitors; calls by dose curve; tested in HEK293T cells; note: read-out not given here; potency is the fitted concentration of half-maximal effect; nearly all actives have a fitted effect of over 45% in size
Vaccinia mCherry – inhibitors of vaccinia virus infection (mCherry reporter signal); Potency, µM (highest dose often 36.5 µM), without a hit: at the highest dose activity change, negative = inhibition, actives largely listed as inhibitors; Vaccinia virus mCherry reporter infection, fluorescence; AID 720579; 0.63% of 310,000 active; calls by dose curve; tested in A549 cells; note: potency is the fitted concentration of half-maximal effect; nearly all actives have a fitted effect of over 35% in size
HCMV antiviral – blocks human cytomegalovirus replication | activity change, negative = inhibition, % at 57.5 µM | 4.5% of 410,000 active | AID 1259415 | HFF cells, HCMV-luciferase reporter, 72 h; active compounds read low; in the data active = activity change below about -60%; inconclusive = no clear call, values can overlap the other calls; inactive = above about -39%
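HFF cells seeded 16 h at 37C, treated with compounds, infected with luciferase-reporter HCMV at MOI 1 PFU/cell; luciferase read at 72 h post infection, normalized to buffer-only and Salinomycin controls.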
Vaccinia Venus – inhibitors of vaccinia virus (Venus reporter). AID 720580. Potency, µM (top dose mostly 36.5 µM), inactives show at the top dose activity change, negative = inhibition, most hits filed as inhibitors. 0.46% of 330,000 active. Vaccinia virus Venus reporter expression, fluorescence; calls by dose curve; tested in A549 cells; note: potency is the fitted concentration of half-maximal effect; nearly all actives have a fitted effect of over 30% in size
Active calls of the source: *; i = inactive; ? = inconclusive; / = not tested or not shown; [ ] = dose if it differs, or a comment. An excerpt weighted towards active compounds, which were near 7.3% of everything screened. % is set by controls: 0 for no effect and ±100 for the full control effect.

SMILES	HCV inh	FMDV inh	Vaccinia mCherry	HCMV antiviral	Vaccinia Venus
CCOc1ccc(NC(=O)c2ccc3c(c2)CCN3S(C)(=O)=O)cc1	-24.4%	-8.4%	/	-12.7	/
Cc1noc(/C=C/N(C)C)c1S(=O)(=O)N1CCCC(C(=O)NCc2ccccc2Cl)C1 (configuration not stated)	?	-12.4%	/	-97.9*	/
CCOc1ccc(Br)cc1S(=O)(=O)NC1=NCCCCC1	-6.7%	21.3%	-15.4%	-63.8*	-10.9%
CCCN1C(=O)C2(c3ccccc31)c1c(oc3ccccc3c1=O)C(=O)N2CCO (configuration not stated)	/	0.4%	-8.2%	0.1	-1.6%
Cc1ccc(NC(=O)C2CCN(S(=O)(=O)c3ccc(N4CCCC4=O)cc3)CC2)cc1Cl	10µM*	-28.2%	-9.6%	-85.6*	-17.3%
O=C(Nc1ccc(OC(F)(F)F)cc1)C1CCCN(C(=O)c2ccc(Cl)cc2)C1 (configuration not stated)	7.94µM*	-16.7%	/	-38.5	/
COc1ccc(N(C)S(=O)(=O)c2cccc(C(=O)NCC3CCCCC3)c2)cc1	?	-4.9%	-17.5%	-23.4	-9.2%
Cc1cc(Nc2ccc(F)cc2)nc(-n2nc(C)cc2C)n1	/	-10.4%	-8.8%[7.34 µM]	-83.4*	-17.2%[7.34 µM]
CCc1ccc2[nH]c3nc(SCCN4CCOCC4)nnc3c2c1	?	?	/	-90.6*	/
CC1(C2CC2)NC(=O)N(CC(=O)Nc2ccccc2F)C1=O (configuration not stated)	5.8%	-7.6%	-8.6%	-9.4	-8.9%
CCOCCCNC(=O)c1cc2c(=O)n(CC)c3ccccc3c2s1	?	0.0%	/	-13.9	/
CS(=O)(=O)c1ccc(NC(=O)C2CCCN(C(=O)c3ccc(Cl)cc3)C2)cc1 (configuration not stated)	1.4%	-24.5%	/	3.5	/
CCCc1ccc(OCc2ccc(C(=O)O)o2)c(OC)c1	11.0%	-66.3%	-9.3%[1.46 µM]	32.6	-7.5%
COc1ccccc1CC(=O)N1CCN(c2ccccn2)CC1	-5.5%	5.8%	/	-73.5*	?
CN(C)c1ccc(CN2CCc3nc(N4CCN(c5ccccn5)CC4)ncc3C2)cc1	/	7.94µM*	?	-29.2	-27.1%
CCc1cccc(C)c1NC(=O)C(NS(=O)(=O)c1ccc2c(c1)CCC(=O)N2)c1ccccc1 (configuration not stated)	/	0.4%	-14.4%	-9.2	-8.7%
O=S(=O)(NCC(c1ccco1)N1CCN(c2ccc(F)cc2)CC1)c1ccc2c(c1)OCCO2 (configuration not stated)	?	-38.6%	?	-74.8*	-19.6%
CCOc1ccc(OCC)c2sc(C)nc12	10µM*	-17.1%	/	34.3	/
CN(Cc1ccccc1)Cc1nc2c(c(=O)n(C)c(=O)n2C)n1CCc1ccccc1	35.5µM*	/	-10.6%	-39.2	-12.5%
O=C(CSc1n[nH]c(=O)n1C1CC1)Nc1cc(Cl)ccc1Oc1ccccc1	?	14.1µM*	/	-0.2	/
Cc1ccc(N/C(N)=N/c2nc3c(c(=O)[nH]2)CCCC3)c(C)c1	-1.8%	/	-1.8%	-26.8	-9.0%
O=C(Nc1ccc(F)cc1)c1cccc(N2C(=O)C3C4CCC(C4)C3C2=O)c1 (configuration not stated)	5.2%	-19.8%	-5.6%	?	-25.1%
COc1ccc(Br)cc1C(=O)Nc1cccc2ncccc12	10µM*	-0.7%	/	-39.2	/
O=C(O)c1ccccc1C(=O)Nc1ccc(-c2csc(-c3ccccc3)n2)cc1	?	13.3%	-8.4%	-10.2	-24.1%
COc1ccccc1C(=O)Nc1ccccc1SCc1cc(=O)c2ccccc2[nH]1	/	28.9%	?	-11.6	-19.8%
SMILES	HCV inh	FMDV inh	Vaccinia mCherry	HCMV antiviral	Vaccinia Venus
N=c1n(CC(=O)c2cccc([N+](=O)[O-])c2)c2ccccc2n1Cc1ccccc1	?	?	-17.3%	-39.4	-2.0%
Cc1ccc(S/C(=N/S(=O)(=O)c2ccc(Cl)cc2)c2ccccc2)cc1	/	/	0.1%	/	-18.4%
c1ccc(CCNc2ccnc3cc4ccccc4cc23)cc1	6.31µM*	14.1µM*	?	-100.8*	?
COc1ccccc1CC(=O)N1CCN(c2ccc([N+](=O)[O-])cc2)CC1	6.31µM*	?	/	?	/
COc1ccc(-c2csc(Nc3ccccc3)n2)cc1	14.1µM*	-18.6%	-16.5%	-8.9	-4.9%
COC(=O)[C@]12CCCCC=C1N(Cc1ccc3c(c1)OCO3)C(=O)[C@H](CC(=O)NCCCN1CCCC1=O)C2	/	-11.4%	-11.5%	2.3	3.4%
CCCOc1nc2c(c(=O)n(C)c(=O)n2C)n1C	6.6%	-11.8%	-2.0%	-16.5	-5.8%
CNc1c(Br)cc(C(O)C2=CCc3ccccc32)cc1Br (configuration not stated)	/	/	-21.7%	/	-16.5%
O=C(O)c1cccc2c1C(=O)c1ccc(-c3ccc(F)cc3F)cc1S2(=O)=O	1.8%	-0.3%	-5.4%	-61.5*	0.8%
